This note sets out measurements from PubChem BioAssay (NCI).

This is part of a sample that, as a whole, favours compounds with a hit. Of some 83,000 tested, about 20% had one in any assay.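 In brief: 96-well plates, 48 h treatment, single concentration, percent growth endpoint.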 Calls of active or inactive are those of the source. The calls were made as follows: active = growth percent below 10; inactive = the rest.

For this test, the system named is NCI-H23 lung. Kind of test: NCI-60 one-dose screen, 48 h (100 = growth as untreated, 0 = no growth, -100 = all killed). As to conditions: 10 µM unless noted.
`COc1cc(-c2nn(-c3ccccc3)cc2-c2ccnc(NCCNS(=O)(=O)c3ccc(Cl)cc3)n2)ccc1Cl`: the growth is 47.4% (inactive).
Under `COc1cccc(-c2nc3sccn3c2-c2ccnc(NCCNS(=O)(=O)c3cccc(Cl)c3)c2)c1` stands 53.5% (inactive).
Next, `O=C1N=c2cc3c(cc2=C/C1=C/c1sc(=S)n(CCc2ccc(O)cc2)c1O)OCCO3`: 71.2% (inactive); `COc1ccc(OC)c2c1[nH]c(=O)c1c3ncccc3cn21`: 34.4% (inactive).
As for `O=S(=O)(Nc1cccc(Cl)c1)c1ccc(-c2cnc(C3CC3)o2)cc1`, the growth was 29.3% (inactive).
Under `COc1ccc(NC(=O)CSc2nc(C)c(C(C)=O)n2-c2ccc(Cl)cc2)cc1` stands 90.6% (inactive); under `Cc1cc(/C=C\c2ccc3ccccc3[n+]2C)c(O)c2ncccc12`, -4.98% (active); under `CN(C)c1ccc(-c2ccc3[nH]c(=O)nc(-c4ccccc4)c3c2)cn1`, 62.1% (inactive).
Next, `O=C(c1ccccc1)N1N=C(c2ccccc2)CC1c1nnc2n(Cc3ccccc3)c(=O)c3c4c(sc3n12)CCCC4` (centres undefined): 116% (inactive); `N#Cc1c(N)nc2c(C#N)c(NC(=O)c3ccccc3)nn2c1-c1ccccc1`: 87% (inactive).
Consider `COc1ccc(-c2nc3ccc4[nH]ncc4c3c3c2CCCC3)cc1B(O)O`, for which the growth is 72.2% (inactive).
On to `C(=N\Nc1ncc(-c2cc3cc4c(cc3o2)OCO4)s1)/c1ccco1`, for which the growth is 20.9% (inactive).
For `Cn1c(-c2c(N)n(Cc3cccnc3)c3nc(C#N)c(C#N)nc23)nc2ccccc21`, the growth was 92.2% (inactive).
Next, `C[n+]1cccc(CC(=O)NO)c1`: 102% (inactive).
